Source: PubChem
IL1B secr inh = blocks inflammasome-driven IL-1 beta release. THP-1 LPS/ATP IL-1B secretion, AlphaLISA, 16 h; hits give low values. activity change, % at 57.5 µM. actives 4.7% (n = 360,000). AID 743279; in the data active = activity change below about -50%; inconclusive = mostly about -30% to -49%
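THP-1 cells pretreated 1 hr with compounds (up to 57.5 uM final), then stimulated with LPS (250 ng/mL final) plus ATP (1.25 mM final); secreted IL-1B measured by AlphaLISA after 16 hr, decreased signal indicating inhibition.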
HT1080 IDH1KD tx = kills HT-1080 cells with IDH1 knockdown; Potency, µM (titrated, usually from 46.1 µM), for the others: at the top dose activity, negative = toxicity, actives largely listed as cytotoxic; HT-1080 IDH1 knockdown viability, ATP luminescence, 48 h; actives 2% (n = 360,000);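 also: potency is read from the fitted curve at half-maximal effect; 0% = DMSO wells and -100% = cell-free medium wells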
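IDH1KD HT-1080 cells, 750/well, RPMI + 5% FBS; compound pinned after 2 h settling; 48 h, 37 °C; CellTiter-Glo luminescence; % activity normalised to DMSO and no-cell wells; curves fitted, classed by r2 and efficacy.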
HT1080NT lethal = kills 2HG-producing HT-1080-NT fibrosarcoma cells | actives 1.6% (n = 360,000) | Potency, µM (doses to about 46.1 µM), without a hit: at the highest dose activity, negative = less viability, hits mostly cytotoxic | HT-1080-NT fibrosarcoma viability, CellTiter-Glo ATP luminescence, 48 h;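 also: NT is the 2HG producing partner of a matched IDH1 knockdown line; potency is read from the fitted curve at half-maximal effect; 0% = DMSO-treated cells and -100% = media-only wells without cells; nearly all actives have a fitted effect of over 55% in size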
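HT-1080-NT; 750 cells/well; 5% FBS RPMI; 48 h compound, 37 degrees C; CellTiter-Glo luminescence; curve fitting and curve-class assignment.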
TDP1 cell CPT = growth inhibition of DT40 Tdp1-/-;hTDP1 cells with camptothecin (screen for TDP1 inhibitors). chicken DT40 Tdp1-/-;hTDP1 cells + 20 nM CPT, ATP luminescence, 48 h. Potency, µM (highest dose often 46.2 µM), for the others: at the top dose activity change, negative = growth inhibition, most hits filed as inhibitors. actives 12% (n = 420,000). AID 686979; also: potency is read from the fitted curve at half-maximal effect; nearly all actives have a fitted effect of over 55% in size
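Chicken DT40 Tdp1-/- cells stably complemented with human TDP1 were seeded at 400 cells/well in medium containing 20 nM camptothecin, exposed to pin-transferred compounds, and grown at 37 °C for at least 48 hr. Viability was read as ATP luminescence.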
TDP1 cell noCPT = qHTS for Inhibitors of human tyrosyl-DNA phosphodiesterase 1 (TDP1): qHTS in cells in absence of CPT; DT40 Tdp1-/- hTDP1 cells, no CPT, ATP luminescence, 48 h; Potency, µM (series often up to 46.2 µM), inactives show at the highest dose activity change, negative = growth inhibition, most hits filed as inhibitors; actives 15% (n = 420,000); AID 686978, 2013; also: potency is read from the fitted curve at half-maximal effect; nearly all actives have a fitted effect of over 55% in size
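Growth of hTDP1-complemented DT40 Tdp1-knockout cells is measured by ATP luminescence after at least 48 hr compound exposure at 37 °C, with DMSO substituting for the 20 nM CPT used in the parallel screen.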
* marks the source's active call; other numbers are inactive results; i = inactive; ? = inconclusive; / = not tested or not shown; [ ] = remark or other dose. Hits are enriched below; roughly 19% of the tested compounds scored in any of these assays. Unless noted, calls follow the shape of the dose curve; as a rule, active = well fitted curve in the direction sought with a large enough effect; inconclusive = small, poorly fitted or top-dose-only effect, or another doubt; inactive = no such curve, though single readings can be large; an effect the other way counts as inactive or inconclusive. Unless noted, % is scaled to controls: 0 for no effect and ±100 for the full control effect.

SMILES	IL1B secr inh	HT1080 IDH1KD tx	HT1080NT lethal	TDP1 cell CPT	TDP1 cell noCPT
Cc1cc(-c2ccnc(-n3ncc(C(=O)N(C)Cc4nccs4)c3C)n2)c(C)s1	/	/	/	-3%[9.04 µM]	?
CC(=O)OCCNc1cc(SCc2ccco2)c2nonc2c1[N+](=O)[O-]	-52*	?	-12%	?	18µM*
COCCOc1ccc(C(F)(F)F)cc1NC(=O)c1ccccc1	0	20%	10%	5%	-14%
Cc1ccc(SCc2c(C#N)c3ccccc3n2C)cc1	-3	1%	17%	21µM*	21µM*
CCCSc1cc(N2CCCC2)nc(-c2ccccc2)n1	36	9%	10%	4%	-15%
OC1CCCC1NCc1ccnc2cc(Cl)ccc12 (centres undefined)	-4	0%	18%	?	16µM*
CC(C)(C)C(=O)N1CCC[C@H]1C(O)(c1ccccc1)c1ccccc1	0	3%	-14%	?	?
COc1ccc(N(CC(O)Cn2cnc3ccccc32)S(=O)(=O)c2ccc(C)cc2)cc1 (centres undefined)	8	-11%	-1%	-24%	?
Fc1ccc(NC(=S)NC2CCN(Cc3ccccc3)CC2)cc1	5	-1%	-3%	?	?
COc1cc(CN2C(=O)CC[C@@H]3CN(Cc4ccccn4)CC[C@@H]32)cc(OC)c1OC	/	/	/	3%	-23%
CC(=O)Nc1cccc(-c2ccnc3c2CC(C)(C(=O)Nc2cccc(C(C)=O)c2)O3)c1 (centres undefined)	-16	15µM*	-10%	5.8µM*	6.5µM*
O=C(NCCCN1CCOCC1)c1ccc(S(=O)(=O)Nc2cccc(C(F)(F)F)c2)cc1	20	-11%	-15%	-23%	?
C(=N\n1cnnc1)/c1ccccn1	20	1%	4%	-5%	-13%
CCOc1c(CC2C(=O)Nc3ccc(Br)cc32)cccc1OC (centres undefined)	/	/	/	?	16µM*
COc1ccc(NC(=O)COc2cccc3c2CCN(Cc2cccnc2)C3=O)c(OC)c1	-26	-16%	-6%	12µM*	10µM*
CCS(=O)(=O)NC(C)C(c1cccs1)N1CCN(C)CC1 (centres undefined)	-9	13%	5%	-12%	-5%
CCOC(=O)C(=O)NNc1ccc(C)cc1	i	-2%	?	-11%	?
COC(=O)c1ccc(CN2C[C@H](Sc3ccccn3)C[C@H]2C(=O)N(C)C)cc1	/	/	/	-9%[9.04 µM]	-19%
CCCC(=O)Nc1ccc(C(=O)NNC(=S)NC(=O)c2cccs2)cc1	14	?	?	?	?
O=C(Oc1ccc(F)cc1)c1cccnc1	6	20%	3%	3%	3%
CC(=O)Nc1ccc(-c2ccnc3c2CC(C)(C(=O)Nc2ccc(F)c(Cl)c2)O3)cc1 (centres undefined)	-62*	?	?	?	23µM*
CCN(CC)S(=O)(=O)c1csc(C(=O)OCC(=O)c2ccccc2)c1	1	-4%	0%	0%	-2%
CC(=O)c1cccc(NC(=O)c2ccc([N+](=O)[O-])o2)c1	-87*	?	15µM*	8.2µM*	15µM*
CCN(CC)CCN(C(=O)c1ccc2c(c1)OCCO2)c1nc2cc3c(cc2s1)OCO3	-28	-2%	0%	-25%	-15%
COc1ccccc1/C=N/n1c(N)c(S(=O)(=O)c2cccs2)c2nc3ccccc3nc21	5	2%	-8%	-10%	31%
SMILES	IL1B secr inh	HT1080 IDH1KD tx	HT1080NT lethal	TDP1 cell CPT	TDP1 cell noCPT
Cc1cccc(N(C)S(=O)(=O)c2ccc(-c3cc(C)no3)s2)c1	77	0.58µM*	?	0.82µM*	0.65µM*
CN(C)c1ccc(C2NC(=O)c3ccccc3N2)cc1 (centres undefined)	2	-23%	-22%	-49%	-15%
Nc1c(NCc2ccccc2)c(=O)[nH]c(=O)n1Cc1ccccc1	-15	-1%	-5%	?	18µM*
C/C=C(\C)C(=O)O[C@H]1C[C@@]2(C)CCC(C(C)C)C2(O)CC[C@@]1(C)O (some centres undefined)	/	/	/	-8%[9.04 µM]	-12%[9.04 µM]
Cc1nn(C(C)C(=O)NCc2ccco2)c(=O)c2nn(-c3ccccc3)c(C)c12 (centres undefined)	4	0%	-2%	-29%	?
COc1ccc(-c2cc(C(=O)N3CCN(c4ccccc4O)CC3)c3ccccc3n2)cc1	?	7%	0%	?	?
COc1cc(NC(=O)N2c3ccccc3Sc3ccccc32)c(C(=O)O)cc1OC	3	4%	5%	-3%	-6%
Cc1ccc(OCCC(=O)OCC(=O)Nc2ccc(C)c(S(=O)(=O)N3CCOCC3)c2)cc1	-13	-8%	-4%	0%	9%
O=C(Cc1ccc(OCCCc2ccccc2)cc1)NO	/	/	/	11µM*	14µM*
c1ccc(N=NC2=NN(c3ccccc3)CS2)cc1	-17	5%	-5%	?	5.8µM*
Cc1nc(C)c(C(=O)NCCC(c2ccccc2)c2ccccc2)o1	30	-29%	-17%	?	12µM*
CCOC(=O)c1ccc(N2C(=O)c3n[nH]c(-c4cccs4)c3C2c2ccc(O)c(OC)c2)cc1 (centres undefined)	/	/	/	?	21µM*
CCN(CC)c1ncnc2c1ncn2[C@H]1CN(Cc2ccccc2)C[C@@H](CO)O1	-11	21%	-13%	-17%	?
O=c1cccc(-c2ccc3ccccc3c2)o1	-6	-4%	0%	-3%	?
COC(=O)C(C)N1C(=O)S/C(=C/c2cc(C)n(C(C)C)c2C)C1=O (centres undefined)	-12	-4%	1%	16µM*	?
CCCCn1c(SCC(=O)NNC(=O)c2ccccc2)n[nH]c1=O	13	3%	-6%	-2%	-6%
COc1ccc(NS(=O)(=O)c2ccc(-c3cnc(C4CC4)o3)cc2)cc1Cl	/	/	/	0.65µM*	1.5µM*
Cc1ccc(NC(=O)C(c2ccc(Cl)cc2)N2CCCCC2)cc1 (centres undefined)	-12	20%	11%	15µM*	13µM*
O=C(CCNC(=O)OCC1c2ccccc2-c2ccccc21)NOCc1ccccc1	30	4%	0%	3.3µM*	4.1µM*
CN(Cc1ccccc1)C(=O)Cn1nnc(-c2ccccc2)c1COc1ccccc1	-26	-12%	-17%	?	21µM*
COc1ccc(N(C(=O)C(C)C)S(=O)(=O)c2ccc3ccccc3c2)cc1	26	-5%	-14%	15µM*	?
Cc1cccc(OCCCC(=O)O)c1	28	-1%	5%	-5%	-13%
CCOC(=O)c1c(CN(C)C)oc2cc(CN(C)C)c(O)c(CSc3ccccc3)c12	-50*	-14%	-17%	-21%	-24%
Cc1cc(NC(=O)c2ccc(F)cc2)n(-c2ccccn2)n1	-68*	3%	6%	?	?
Cc1ccc2c(c1)N(CC(=O)Nc1c(C)cccc1C)C(=O)c1cccnc1O2	0	8%	-1%	-6%	16%
